Assay outcomes (PubChem BioAssay)
This is a sample that favours compounds with a hit; in the whole collection about 9.2% have one here.
Rab9 prom act: qHTS Assay for Rab9 Promoter Activators; Huh7 Rab9 promoter-luciferase reporter, luminescence, 24 h; Potency, µM (titrated, usually from 9.22 µM), for inactives: at the highest dose activation, negative = inhibition, most hits filed as activators; hit rate 2.8% among 320,000; AID 485297, 2010; also: % of control where 0% means no effect; nearly all actives have a fitted effect of over 60% in size
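Using Huh7 cells stably transfected with Rab9 promoter–luciferase, compounds were incubated 24 h at 37 °C, 5% CO2; luciferase luminescence was read 10 min after reagent addition.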
FLuc counter: qHTS profiling assay for firefly luciferase inhibitor/activator using purifed enzyme and Km concentrations of substrates (counterscreen for miR-21 project); purified FLuc, Km substrates, luminescence inhibition; Potency, µM (series often up to 57.5 µM), for inactives: at the highest dose activity change, negative = inhibition, hits mostly inhibitors; hit rate 6.9% among 360,000;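 also: plate controls were vehicle for no effect and reference inhibitor for full effect; nearly all actives have a fitted effect of over 55% in size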
Target sequence (P08659 whole entry, looked up): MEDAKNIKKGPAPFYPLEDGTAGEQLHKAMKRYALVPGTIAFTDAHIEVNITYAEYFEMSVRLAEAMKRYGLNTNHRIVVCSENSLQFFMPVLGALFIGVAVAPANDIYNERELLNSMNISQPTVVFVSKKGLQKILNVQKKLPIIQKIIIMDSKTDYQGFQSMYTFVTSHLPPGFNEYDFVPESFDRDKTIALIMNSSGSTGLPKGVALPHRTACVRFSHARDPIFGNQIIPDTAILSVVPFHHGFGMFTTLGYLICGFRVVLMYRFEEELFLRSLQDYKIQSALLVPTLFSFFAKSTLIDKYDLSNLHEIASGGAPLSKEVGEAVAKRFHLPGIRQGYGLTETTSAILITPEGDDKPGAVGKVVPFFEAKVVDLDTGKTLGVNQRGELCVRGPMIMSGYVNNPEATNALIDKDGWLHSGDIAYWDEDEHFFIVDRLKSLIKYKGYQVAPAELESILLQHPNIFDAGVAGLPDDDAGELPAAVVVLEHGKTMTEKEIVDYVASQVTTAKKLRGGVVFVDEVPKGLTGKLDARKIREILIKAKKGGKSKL
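Purified P. pyralis luciferase, 10 nM final, with Km-level 10 uM D-luciferin and 10 uM ATP in 50 mM Tris acetate pH 7.5, 10 mM Mg acetate, 0.01% Tween-20, 0.05% BSA; 6-point qHTS titration about 60 µM downward; luminescence read.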
ELG1 genotoxic: qHTS screen for small molecules that induce genotoxicity in human embryonic kidney (HEK293T) cells expressing luciferase-tagged ELG1 | HEK293T ELG1-luciferase reporter, luminescence, 16 h | Potency, µM (series often up to 46 µM), inactives show at the highest dose activity change, positive = activation, actives largely listed as activators | hit rate 1.3% among 330,000; also: % of control where 0% means no effect; nearly all actives have a fitted effect of over 60% in size
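HEK293T cells expressing luciferase-tagged ELG1 were exposed to compound or DMSO vehicle for 16 hr at 37 °C and 5% CO2. Luciferase activity was then measured with ONE-Glo after 30 min at room temperature.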
ELG1 repair inh: qHTS screen for small molecules that inhibit ELG1-dependent DNA repair in human embryonic kidney (HEK293T) cells expressing luciferase-tagged ELG1. HEK293T ELG1-luciferase reporter, luminescence, 16 h; DNA damage induced by 5-fluorouridine. Potency, µM (doses to about 46.1 µM), for the others: at the top dose activity change, negative = inhibition, usual class: inhibitors. hit rate 2.3% among 330,000; also: % is scaled to controls: 0 for no effect and ±100 for the full control effect; nearly all actives have a fitted effect of over 55% in size
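In this reporter screen, reduction of luminescence relative to DMSO vehicle indicated activity. Compounds and 5-fluorouridine were added together to 2,000 cells per well, incubated for 16 hr at 37 °C, then developed with ONE-Glo.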
NPC1 prom act: qHTS Assay for NPC1 Promoter Activators. Huh7 NPC1 promoter luciferase reporter, 24 h. Potency, µM (top dose mostly 9.22 µM), for inactives: at the top dose activation, usual class: activators. hit rate 2.4% among 320,000; also: % of control where 0% means no effect; nearly all actives have a fitted effect of over 60% in size
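In 1536-well qHTS, Huh7 cells harboring an NPC1 promoter–luciferase construct received compound for 24 h; activation was quantified by luminescence following luciferase reagent addition.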
SMN2 splice enh: qHTS Assay for Enhancers of SMN2 Splice Variant Expression. Potency, µM (titrated, usually from 46.1 µM), inactives show at the highest dose activity change, positive = activation, actives largely listed as activators. HEK293 SMN2-luciferase splicing reporter, luminescence, 30-36 h. hit rate 2.8% among 210,000; also: % of control where 0% means no effect; nearly all actives have a fitted effect of over 55% in size
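HEK293 cells carry an SMN2 […]–luciferase reporter in which exon 7 inclusion puts luciferase in frame. Cells were plated 10-12 h before compound addition, then incubated 30-36 h at 37C. ONE-Glo luminescence was read; sodium butyrate at 4.5 mM final served as control.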
* hit, by the source's call; [ ] = remark or other dose. Calls follow the shape of the dose curve; as a rule, active = well fitted curve in the direction sought with a large enough effect; inconclusive = small, poorly fitted or top-dose-only effect, or another doubt; inactive = no such curve, though single readings can be large; an effect the other way counts as inactive or inconclusive. Potency is read from the fitted curve at half-maximal effect.

Fc1ccc(Nc2nc3ccccc3s2)cc1 was read as Rab9 prom act 2.5µM*, FLuc counter 7.6µM*, ELG1 genotoxic inconclusive, ELG1 repair inh inconclusive, NPC1 prom act inconclusive and SMN2 splice enh 13µM*.
COc1ccc(CN2CCNC(=O)C2CC(=O)NCC(C)(C)N2CCOCC2)cc1C (stereo unspecified) was read as Rab9 prom act 5%, FLuc counter -2%, ELG1 genotoxic 4%, ELG1 repair inh 30% and NPC1 prom act 1%.
For COc1ccc(/C(C)=N/NC(=O)c2ccccc2OCc2ccccc2)c(OC)c1 the results were Rab9 prom act inconclusive, FLuc counter 19µM*, ELG1 genotoxic inconclusive, ELG1 repair inh inconclusive, NPC1 prom act inconclusive and SMN2 splice enh 13µM*.
Screening CCOc1ccc(-c2nc(CSCC(=O)N3CCN(c4cccc(OC)c4)CC3)c(C)o2)cc1 returned Rab9 prom act -8%, FLuc counter 24µM*, ELG1 genotoxic -9%, ELG1 repair inh inconclusive, NPC1 prom act 2% and SMN2 splice enh -97%.
COc1ccc2c(=O)c(-c3ccc(C)cc3)c(-c3ccccc3)oc2c1 was read as ELG1 genotoxic 1% and ELG1 repair inh inconclusive.
For O=C(/C=C/c1ccccc1)NC1CCCc2ccccc21 (stereo unspecified) the results were Rab9 prom act 25%, FLuc counter 0%, ELG1 genotoxic -2%, ELG1 repair inh inconclusive, NPC1 prom act 2% and SMN2 splice enh -26%.
O=c1c2cccnc2n(Cc2ccc(Cl)cc2)c(=O)n1Cc1ccc(F)cc1 was read as FLuc counter 6% and SMN2 splice enh 2%.
Screening CCCOc1ccc(CNC(=O)Cc2cccs2)cc1 returned Rab9 prom act inconclusive, FLuc counter 19µM*, ELG1 genotoxic inconclusive, ELG1 repair inh inconclusive and NPC1 prom act inconclusive.
Screening Cc1cc(C)c(NC(=O)CSc2nc(=O)[nH]c3c2CCCC3)c(C)c1 returned FLuc counter -2%.
`COc1ccc(-c2cn3c(C)c(C(=O)N4CCN(c5ccc(F)cc5)CC4)sc3n2)cc1` gave Rab9 prom act -8%, FLuc counter inconclusive, ELG1 genotoxic 13%, ELG1 repair inh 0%, NPC1 prom act 1% and SMN2 splice enh -34%.
For Cc1noc(C(=O)Nc2cccnc2Cl)c1Cl the results were Rab9 prom act 12%, FLuc counter 4%, ELG1 genotoxic 1%, ELG1 repair inh 11% and NPC1 prom act -3%.
Screening C/C=C/C=C/C=O returned SMN2 splice enh 1%.
`Cc1c(C(=O)Nc2nc3ccccc3[nH]2)oc2c(Cl)cccc12` gave Rab9 prom act 24%, FLuc counter -16%, ELG1 genotoxic inconclusive, ELG1 repair inh inconclusive, NPC1 prom act 13% and SMN2 splice enh inconclusive.
COc1cc(/C=C/C(=O)c2ccc(Cl)s2)cc(OC)c1O was read as Rab9 prom act -4%, FLuc counter inconclusive, ELG1 genotoxic -2%, ELG1 repair inh inconclusive, NPC1 prom act -2% and SMN2 splice enh -26%.
Screening CCC(=O)Nc1ccc(-c2nnc(-c3ccccc3)o2)cc1 returned Rab9 prom act 0.32µM*, FLuc counter 0.95µM*, ELG1 genotoxic inconclusive, ELG1 repair inh inconclusive and NPC1 prom act 0.32µM*.
For Nc1c(C(=O)O)sc2nc(-c3ccccc3)cc(-c3ccc(Cl)cc3)c12 the results were Rab9 prom act -3%, FLuc counter 0%, ELG1 genotoxic -1%, ELG1 repair inh inconclusive and NPC1 prom act 2%.
Cc1cc(C)cc(NC2=C(N)C(=O)c3ccccc3C2=O)c1 was read as Rab9 prom act inconclusive, FLuc counter 15µM*, ELG1 genotoxic inconclusive, ELG1 repair inh inconclusive and NPC1 prom act inconclusive.
`COc1ccc(N/N=C(\C#N)C(=N)N2CCOCC2)cc1` gave Rab9 prom act 24%, FLuc counter inconclusive, ELG1 genotoxic 18µM*, ELG1 repair inh inconclusive, NPC1 prom act 20% and SMN2 splice enh 15%.
For COc1ccc(C2CC(c3ccccc3)=NN2c2ccc(Cl)c(C(=O)O)c2)cc1 (stereo unspecified) the results were Rab9 prom act 0%, FLuc counter 21µM*, ELG1 genotoxic 6%, ELG1 repair inh 6% and NPC1 prom act 0%.
COc1ccc(N(C(=O)c2cccc(C)c2)S(=O)(=O)c2ccc3c(c2)n(C)c(=O)n3C)cc1 was read as FLuc counter -2% and SMN2 splice enh 12%.
Screening CCOC(=O)c1sc2nc(CC(=O)OC)nc(N3CCN(c4ccccn4)CC3)c2c1C returned Rab9 prom act -2%, FLuc counter -2%, ELG1 genotoxic 3%, ELG1 repair inh 9.2µM*, NPC1 prom act -7% and SMN2 splice enh -12%.
[O-]/[N+](=C/c1ccccc1)c1ccccc1 was read as Rab9 prom act -2%, FLuc counter inconclusive, ELG1 genotoxic 8%, ELG1 repair inh inconclusive and NPC1 prom act 9%.
For NS(=O)(=O)c1ccc(N/C=C\C(=O)c2ccc(F)cc2)cc1 the results were Rab9 prom act 3.5µM*, FLuc counter 15µM*, ELG1 genotoxic inconclusive, ELG1 repair inh inconclusive, NPC1 prom act 4µM* and SMN2 splice enh 13µM*.
Screening c1ccc2c(-c3nn[nH]n3)cccc2c1 returned Rab9 prom act -1%, FLuc counter -1%, ELG1 genotoxic 0%, ELG1 repair inh 9%, NPC1 prom act 1% and SMN2 splice enh -6%.
`O=C(OCn1ncc(Br)c(Br)c1=O)c1c(F)cccc1F` gave Rab9 prom act -54%, FLuc counter 5%, ELG1 genotoxic inconclusive, ELG1 repair inh 9.2µM* and NPC1 prom act -36%.
For COC(=O)Cc1c(C)nc2nc(-c3ccc(OC)cc3)[nH]n2c1=O the results were Rab9 prom act 1%, FLuc counter 15µM*, ELG1 genotoxic inconclusive, ELG1 repair inh 18%, NPC1 prom act 12% and SMN2 splice enh -9%.
`NC(=O)c1sc2nc(-c3ccccc3)ccc2c1N` gave Rab9 prom act 3.2µM*, FLuc counter 2.1µM*, ELG1 genotoxic inconclusive, ELG1 repair inh inconclusive and NPC1 prom act 1.8µM*.
